# Measured values taken from PMC7862700, “An all-to-all approach to the identification of sequence-specific readers for epigenetic DNA modifications on cytosine”.
# What was measured:
# Test in all cases: DAPPL (digital affinity profiling via proximity ligation, sequencing); 10 mM Tris-HCl pH 7.5, 50 mM NaCl, 1 mM DTT, 4% glycerol, room temperature, 30 min; GST-TFs on glutathione beads, 16-mer random dsDNA library, 0.1% formaldehyde crosslink after washing; high values mean tight binding
# Details in all cases: protein: recombinant; tags: N-terminal GST; dsDNA, one strand shown
# ERF = target: T1, ERF (Homo sapiens, UniProt P50548 1-548)
# T1 sequence: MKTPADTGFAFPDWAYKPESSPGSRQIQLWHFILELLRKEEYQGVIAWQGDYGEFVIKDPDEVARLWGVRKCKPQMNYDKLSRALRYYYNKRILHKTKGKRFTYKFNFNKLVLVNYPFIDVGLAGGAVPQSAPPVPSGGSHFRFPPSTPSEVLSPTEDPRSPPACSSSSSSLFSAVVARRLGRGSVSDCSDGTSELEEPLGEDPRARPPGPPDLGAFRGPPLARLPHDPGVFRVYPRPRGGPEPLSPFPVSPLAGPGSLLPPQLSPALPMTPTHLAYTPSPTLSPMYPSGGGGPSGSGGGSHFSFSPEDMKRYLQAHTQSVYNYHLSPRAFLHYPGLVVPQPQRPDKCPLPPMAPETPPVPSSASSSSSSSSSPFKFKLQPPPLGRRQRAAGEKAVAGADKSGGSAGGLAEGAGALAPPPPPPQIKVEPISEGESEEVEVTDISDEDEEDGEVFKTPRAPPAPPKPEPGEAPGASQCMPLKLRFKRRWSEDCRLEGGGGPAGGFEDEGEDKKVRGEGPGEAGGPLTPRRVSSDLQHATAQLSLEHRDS
# How it was run: (§1)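 Yeast served to express human transcription factors as GST fusions, which were then captured on glutathione beads and labelled with DNA barcodes. Pooled with a tag-only sample, they were incubated with 200 nmole of a 16-mer random double-stranded DNA library for 30 min at room temperature in Tris/NaCl/DTT/glycerol buffer, washed, crosslinked with 0.1% formaldehyde, ligated by proximity, amplified by PCR and sequenced. Dividing each hexamer's read frequency for a factor by its frequency for the tag-only sample gives the binding signal.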
# ETV3L = target: T2, ETV3L (Homo sapiens, UniProt Q6ZN32 1-361)
# T2 sequence: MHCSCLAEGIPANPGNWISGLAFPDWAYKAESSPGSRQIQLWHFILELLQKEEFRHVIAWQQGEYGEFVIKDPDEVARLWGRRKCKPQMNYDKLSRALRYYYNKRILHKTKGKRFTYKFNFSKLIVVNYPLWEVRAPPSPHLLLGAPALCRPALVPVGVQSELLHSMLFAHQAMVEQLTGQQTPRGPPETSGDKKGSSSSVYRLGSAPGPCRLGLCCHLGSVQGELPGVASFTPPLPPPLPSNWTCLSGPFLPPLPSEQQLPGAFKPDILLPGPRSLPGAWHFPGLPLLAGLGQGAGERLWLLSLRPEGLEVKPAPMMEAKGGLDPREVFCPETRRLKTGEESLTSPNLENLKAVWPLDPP
# How it was run: as §1
# ETS2 = target: T3, ETS2 (Homo sapiens, UniProt P15036 1-469)
# T3 sequence: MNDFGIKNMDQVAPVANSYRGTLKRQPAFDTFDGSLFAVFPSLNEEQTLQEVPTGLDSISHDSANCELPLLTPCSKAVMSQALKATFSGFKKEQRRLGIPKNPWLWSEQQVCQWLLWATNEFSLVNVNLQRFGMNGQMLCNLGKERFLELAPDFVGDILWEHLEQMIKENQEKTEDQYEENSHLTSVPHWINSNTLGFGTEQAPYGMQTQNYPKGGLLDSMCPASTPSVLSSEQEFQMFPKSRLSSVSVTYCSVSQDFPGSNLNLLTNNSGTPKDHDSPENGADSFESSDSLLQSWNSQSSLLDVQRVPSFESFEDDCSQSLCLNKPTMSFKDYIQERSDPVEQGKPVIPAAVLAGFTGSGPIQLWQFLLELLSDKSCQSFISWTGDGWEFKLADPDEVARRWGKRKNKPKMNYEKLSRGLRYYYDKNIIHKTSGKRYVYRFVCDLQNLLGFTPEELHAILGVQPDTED
# How it was run: as §1
# SPDEF = target: T4, SPDEF (Homo sapiens, UniProt O95238 1-335)
# T4 sequence: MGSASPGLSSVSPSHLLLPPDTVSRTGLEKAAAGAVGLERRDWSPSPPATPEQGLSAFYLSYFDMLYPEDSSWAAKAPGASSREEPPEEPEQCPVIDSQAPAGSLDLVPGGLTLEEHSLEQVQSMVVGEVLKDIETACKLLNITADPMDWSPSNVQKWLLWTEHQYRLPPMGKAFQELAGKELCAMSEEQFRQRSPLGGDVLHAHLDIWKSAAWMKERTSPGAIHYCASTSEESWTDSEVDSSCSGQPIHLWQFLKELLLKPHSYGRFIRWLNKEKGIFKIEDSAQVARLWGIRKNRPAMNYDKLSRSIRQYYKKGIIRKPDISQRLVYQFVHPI
# How it was run: as §1
# ETV7 = target: T5, ETV7 (Homo sapiens, UniProt Q9Y603 1-341)
# T5 sequence: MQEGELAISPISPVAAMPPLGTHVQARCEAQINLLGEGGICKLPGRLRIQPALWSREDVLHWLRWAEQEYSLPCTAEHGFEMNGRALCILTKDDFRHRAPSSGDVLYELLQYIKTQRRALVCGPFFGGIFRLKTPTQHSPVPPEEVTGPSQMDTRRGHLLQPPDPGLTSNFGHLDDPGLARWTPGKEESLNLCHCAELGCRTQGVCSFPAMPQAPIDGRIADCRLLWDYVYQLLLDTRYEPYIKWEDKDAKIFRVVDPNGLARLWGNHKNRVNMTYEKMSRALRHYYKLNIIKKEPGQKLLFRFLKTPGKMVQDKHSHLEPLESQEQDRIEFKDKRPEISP
# How it was run: as §1
# ELF5 = target: T6, ELF5 (Homo sapiens, UniProt Q9UKW6-2 1-255)
# T6 sequence: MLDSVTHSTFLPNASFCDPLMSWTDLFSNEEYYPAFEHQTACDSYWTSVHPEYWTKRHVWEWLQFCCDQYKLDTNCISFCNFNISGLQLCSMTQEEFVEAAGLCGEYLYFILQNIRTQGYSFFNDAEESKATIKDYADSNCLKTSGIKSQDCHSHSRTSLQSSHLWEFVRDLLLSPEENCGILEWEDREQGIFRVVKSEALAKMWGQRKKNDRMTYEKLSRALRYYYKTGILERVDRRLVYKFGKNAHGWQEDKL
# How it was run: as §1
# ETV3 = target: T7, ETV3 (Homo sapiens, UniProt P41162-2 1-143)
# T7 sequence: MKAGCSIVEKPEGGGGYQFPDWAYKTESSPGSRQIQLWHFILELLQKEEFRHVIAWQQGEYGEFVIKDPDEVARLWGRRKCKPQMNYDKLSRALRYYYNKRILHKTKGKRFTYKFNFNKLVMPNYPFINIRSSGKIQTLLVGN
# How it was run: as §1
# ETV6 = ETV6 (Homo sapiens, UniProt P41212 1-452)
# How it was run: as §1
# Sequence of ETV6 (P41212 whole entry): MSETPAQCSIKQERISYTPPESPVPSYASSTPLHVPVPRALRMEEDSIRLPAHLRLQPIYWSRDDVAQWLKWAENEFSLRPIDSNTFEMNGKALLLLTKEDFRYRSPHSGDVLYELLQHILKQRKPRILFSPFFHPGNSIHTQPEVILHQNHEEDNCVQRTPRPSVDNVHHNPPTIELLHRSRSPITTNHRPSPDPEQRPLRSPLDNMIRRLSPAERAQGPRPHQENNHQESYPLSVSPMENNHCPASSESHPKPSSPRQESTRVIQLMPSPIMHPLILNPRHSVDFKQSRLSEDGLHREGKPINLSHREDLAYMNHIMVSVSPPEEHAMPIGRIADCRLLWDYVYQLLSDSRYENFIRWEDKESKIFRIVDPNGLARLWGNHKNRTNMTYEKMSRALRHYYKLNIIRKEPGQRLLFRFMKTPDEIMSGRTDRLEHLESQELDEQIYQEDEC
Sequence,binding signal (ERF),binding signal (ETV3L),binding signal (ETS2),binding signal (SPDEF),binding signal (ETV7),binding signal (ELF5),binding signal (ETV3),binding signal (ETV6)
CTAAGT,"1.13 fold enrichment (6-mer frequency, TF over GST control)","1.33 fold enrichment (6-mer frequency, TF over GST control)","1.23 fold enrichment (6-mer frequency, TF over GST control)","1.3 fold enrichment (6-mer frequency, TF over GST control)","1.29 fold enrichment (6-mer frequency, TF over GST control)","1.17 fold enrichment (6-mer frequency, TF over GST control)","1.21 fold enrichment (6-mer frequency, TF over GST control)","1.27 fold enrichment (6-mer frequency, TF over GST control)"
GCTCAC,"1.58 fold enrichment (6-mer frequency, TF over GST control)","1.57 fold enrichment (6-mer frequency, TF over GST control)","1.43 fold enrichment (6-mer frequency, TF over GST control)","1.42 fold enrichment (6-mer frequency, TF over GST control)","1.4 fold enrichment (6-mer frequency, TF over GST control)","1.49 fold enrichment (6-mer frequency, TF over GST control)","1.47 fold enrichment (6-mer frequency, TF over GST control)","1.45 fold enrichment (6-mer frequency, TF over GST control)"
CTGCTT,"1.67 fold enrichment (6-mer frequency, TF over GST control)","1.7 fold enrichment (6-mer frequency, TF over GST control)","1.63 fold enrichment (6-mer frequency, TF over GST control)","1.67 fold enrichment (6-mer frequency, TF over GST control)","1.57 fold enrichment (6-mer frequency, TF over GST control)","1.64 fold enrichment (6-mer frequency, TF over GST control)","1.75 fold enrichment (6-mer frequency, TF over GST control)","1.71 fold enrichment (6-mer frequency, TF over GST control)"
TCGACT,"1.34 fold enrichment (6-mer frequency, TF over GST control)","1.27 fold enrichment (6-mer frequency, TF over GST control)","1.37 fold enrichment (6-mer frequency, TF over GST control)","1.29 fold enrichment (6-mer frequency, TF over GST control)","1.32 fold enrichment (6-mer frequency, TF over GST control)","1.28 fold enrichment (6-mer frequency, TF over GST control)","1.4 fold enrichment (6-mer frequency, TF over GST control)","1.35 fold enrichment (6-mer frequency, TF over GST control)"
GTCTCC,"1.45 fold enrichment (6-mer frequency, TF over GST control)","1.67 fold enrichment (6-mer frequency, TF over GST control)","1.52 fold enrichment (6-mer frequency, TF over GST control)","1.47 fold enrichment (6-mer frequency, TF over GST control)","1.32 fold enrichment (6-mer frequency, TF over GST control)","1.4 fold enrichment (6-mer frequency, TF over GST control)","1.52 fold enrichment (6-mer frequency, TF over GST control)","1.51 fold enrichment (6-mer frequency, TF over GST control)"
TATGGA,"1.16 fold enrichment (6-mer frequency, TF over GST control)","1.13 fold enrichment (6-mer frequency, TF over GST control)","1.12 fold enrichment (6-mer frequency, TF over GST control)","1.18 fold enrichment (6-mer frequency, TF over GST control)","1.26 fold enrichment (6-mer frequency, TF over GST control)","1.08 fold enrichment (6-mer frequency, TF over GST control)","1.22 fold enrichment (6-mer frequency, TF over GST control)","1.05 fold enrichment (6-mer frequency, TF over GST control)"
TTACTA,"1.27 fold enrichment (6-mer frequency, TF over GST control)","1.32 fold enrichment (6-mer frequency, TF over GST control)","1.2 fold enrichment (6-mer frequency, TF over GST control)","1.21 fold enrichment (6-mer frequency, TF over GST control)","1.36 fold enrichment (6-mer frequency, TF over GST control)","1.19 fold enrichment (6-mer frequency, TF over GST control)","1.23 fold enrichment (6-mer frequency, TF over GST control)","1.2 fold enrichment (6-mer frequency, TF over GST control)"
AACACT,"1.21 fold enrichment (6-mer frequency, TF over GST control)","1.3 fold enrichment (6-mer frequency, TF over GST control)","1.37 fold enrichment (6-mer frequency, TF over GST control)","1.22 fold enrichment (6-mer frequency, TF over GST control)","1.32 fold enrichment (6-mer frequency, TF over GST control)","1.34 fold enrichment (6-mer frequency, TF over GST control)","1.29 fold enrichment (6-mer frequency, TF over GST control)","1.4 fold enrichment (6-mer frequency, TF over GST control)"
TATTTA,"1.65 fold enrichment (6-mer frequency, TF over GST control)","1.44 fold enrichment (6-mer frequency, TF over GST control)","1.55 fold enrichment (6-mer frequency, TF over GST control)","1.47 fold enrichment (6-mer frequency, TF over GST control)","1.45 fold enrichment (6-mer frequency, TF over GST control)","1.37 fold enrichment (6-mer frequency, TF over GST control)","1.41 fold enrichment (6-mer frequency, TF over GST control)","1.43 fold enrichment (6-mer frequency, TF over GST control)"
GAATTT,"1.27 fold enrichment (6-mer frequency, TF over GST control)","1.21 fold enrichment (6-mer frequency, TF over GST control)","1.28 fold enrichment (6-mer frequency, TF over GST control)","1.23 fold enrichment (6-mer frequency, TF over GST control)","1.29 fold enrichment (6-mer frequency, TF over GST control)","1.3 fold enrichment (6-mer frequency, TF over GST control)","1.29 fold enrichment (6-mer frequency, TF over GST control)","1.2 fold enrichment (6-mer frequency, TF over GST control)"
CTTCGG,"1.68 fold enrichment (6-mer frequency, TF over GST control)","1.42 fold enrichment (6-mer frequency, TF over GST control)","1.48 fold enrichment (6-mer frequency, TF over GST control)","1.36 fold enrichment (6-mer frequency, TF over GST control)","1.39 fold enrichment (6-mer frequency, TF over GST control)","1.41 fold enrichment (6-mer frequency, TF over GST control)","1.55 fold enrichment (6-mer frequency, TF over GST control)","1.27 fold enrichment (6-mer frequency, TF over GST control)"
TTCTCC,"1.53 fold enrichment (6-mer frequency, TF over GST control)","1.58 fold enrichment (6-mer frequency, TF over GST control)","1.53 fold enrichment (6-mer frequency, TF over GST control)","1.52 fold enrichment (6-mer frequency, TF over GST control)","1.46 fold enrichment (6-mer frequency, TF over GST control)","1.51 fold enrichment (6-mer frequency, TF over GST control)","1.5 fold enrichment (6-mer frequency, TF over GST control)","1.48 fold enrichment (6-mer frequency, TF over GST control)"
TACATG,"1.34 fold enrichment (6-mer frequency, TF over GST control)","1.2 fold enrichment (6-mer frequency, TF over GST control)","1.2 fold enrichment (6-mer frequency, TF over GST control)","1.21 fold enrichment (6-mer frequency, TF over GST control)","1.25 fold enrichment (6-mer frequency, TF over GST control)","1.16 fold enrichment (6-mer frequency, TF over GST control)","1.33 fold enrichment (6-mer frequency, TF over GST control)","1.24 fold enrichment (6-mer frequency, TF over GST control)"
ATCTCG,"1.36 fold enrichment (6-mer frequency, TF over GST control)","1.38 fold enrichment (6-mer frequency, TF over GST control)","1.42 fold enrichment (6-mer frequency, TF over GST control)","1.28 fold enrichment (6-mer frequency, TF over GST control)","1.38 fold enrichment (6-mer frequency, TF over GST control)","1.28 fold enrichment (6-mer frequency, TF over GST control)","1.29 fold enrichment (6-mer frequency, TF over GST control)","1.3 fold enrichment (6-mer frequency, TF over GST control)"
TCCCTC,"1.46 fold enrichment (6-mer frequency, TF over GST control)","1.41 fold enrichment (6-mer frequency, TF over GST control)","1.49 fold enrichment (6-mer frequency, TF over GST control)","1.4 fold enrichment (6-mer frequency, TF over GST control)","1.4 fold enrichment (6-mer frequency, TF over GST control)","1.53 fold enrichment (6-mer frequency, TF over GST control)","1.49 fold enrichment (6-mer frequency, TF over GST control)","1.43 fold enrichment (6-mer frequency, TF over GST control)"
